This is a sample that favours compounds with a hit; in the whole collection about 19% have one here.
HT1080 IDH1KD tx = HT-1080 IDH1 knockdown cell toxicity (counter line). HT-1080 IDH1 knockdown viability, ATP luminescence, 48 h. Potency, µM (highest dose often 46.1 µM), inactives show top-dose activity, negative = toxicity, actives largely listed as cytotoxic. 360,000 compounds, 2% hits;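 further: potency means the concentration at half of the fitted maximal effect; 0% = DMSO wells and -100% = cell-free medium wells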
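Viability of IDH1-knockdown HT-1080 fibrosarcoma cells was assessed by CellTiter-Glo after 48 h at 37 °C with titrated compound; concentration-effect curves were classified by fit quality and response size.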
HT1080NT lethal = kills 2HG-producing HT-1080-NT fibrosarcoma cells; HT-1080-NT fibrosarcoma viability, CellTiter-Glo ATP luminescence, 48 h; AID 686970; Potency, µM (top dose mostly 46.1 µM), without a hit: at the highest dose activity, negative = less viability, hits mostly cytotoxic; 360,000 compounds, 1.6% hits;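 further: NT is the 2HG producing partner of a matched IDH1 knockdown line; potency means the concentration at half of the fitted maximal effect; 0% = DMSO-treated cells and -100% = media-only wells without cells; nearly all actives have a fitted effect of over 55% in size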
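Fibrosarcoma NT cells, 750 per well in 5% FBS RPMI, were exposed to compound for 48 hours. Viability: CellTiter-Glo luminescence.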
IL1B secr inh = inflammasome signaling inhibition, IL-1 beta readout; THP-1 LPS/ATP IL-1B secretion, AlphaLISA, 16 h; stronger effect = lower value; activity change, % at 57.5 µM; 360,000 compounds, 4.7% hits; AID 743279; in the data active means activity change below about -50%; inconclusive means mostly about -30% to -49%
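Secreted IL-1B measured by AlphaLISA bead assay after 16 h compound exposure of THP-1 cells; compounds (final up to 57.5 uM) added 1 h before LPS (250 ng/mL) and ATP (1.25 mM) stimulation; lower signal means less secretion.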
ELG1 repair inh = inhibitors of ELG1-dependent DNA repair in HEK293T cells | HEK293T ELG1-luciferase reporter, luminescence, 16 h; DNA damage induced by 5-fluorouridine | Potency, µM (doses to about 46.1 µM), inactives show top-dose activity change, negative = inhibition, hits mostly inhibitors | 330,000 compounds, 2.3% hits | AID 504467; further: potency means the concentration at half of the fitted maximal effect; nearly all actives have a fitted effect of over 55% in size
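Step one: seed 2,000 cells per well. Step two: pin-transfer compound or DMSO alongside 5-fluorouridine. Step three: incubate 16 hr, 37 °C, 5% CO2. Step four: add ONE-Glo, wait 30 min, read luminescence.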
TDP1 cell CPT = DT40-hTDP1 cell growth loss with CPT | chicken DT40 Tdp1-/-;hTDP1 cells + 20 nM CPT, ATP luminescence, 48 h | Potency, µM (top dose mostly 46.2 µM), for the others: at the top dose activity change, negative = growth inhibition, most hits filed as inhibitors | 420,000 compounds, 12% hits | AID 686979; further: potency means the concentration at half of the fitted maximal effect; nearly all actives have a fitted effect of over 55% in size
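Cell growth measured by CellTiter-Glo luminescence after a minimum 48 h, 37 C compound exposure with 20 nM CPT in Tdp1-knockout DT40 cells stably expressing hTDP1, seeded 400/well; qHTS titration format.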
DT40 TDP1 no CPT = qHTS for Inhibitors of human tyrosyl-DNA phosphodiesterase 1 (TDP1): qHTS in cells in absence of CPT | DT40 Tdp1-/- hTDP1 cells, no CPT, ATP luminescence, 48 h | AID 686978, 2013 | Potency, µM (doses to about 46.2 µM), inactives show at the highest dose activity change, negative = growth inhibition, usual class: inhibitors | 420,000 compounds, 15% hits; further: potency means the concentration at half of the fitted maximal effect; nearly all actives have a fitted effect of over 55% in size
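Readout: luminescence from CellTiter-Glo after 30 min in the dark at RT. Cells: DT40 Tdp1-/- with stable hTDP1, 400/well. Exposure: compounds alone, ≥48 hr, 37 °C.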
The depositor's hits bear a star; ? = inconclusive; . = no result given. Unless noted, the call rests on the fitted dose curve; in most records, active means well fitted curve in the direction sought with a large enough effect; inconclusive means small, poorly fitted or top-dose-only effect, or another doubt; inactive means no such curve, though single readings can be large; an effect the other way counts as inactive or inconclusive. Unless noted, on the % scale 0 is the no-effect control and ±100 the full control effect.

SMILES	HT1080 IDH1KD tx	HT1080NT lethal	IL1B secr inh	ELG1 repair inh	TDP1 cell CPT	DT40 TDP1 no CPT
CCOC(=O)c1ccccc1NC(=O)N(Cc1ccc(CC)cc1)Cc1cn[nH]c1-c1ccc(OC)cc1	.	.	.	.	?	14.6µM*
Cc1cccc(NC(=O)c2ncn3c2C(=O)NC[C@@H]3C)c1	11.8%	-3.5%	-17.6	.	-4.3%	?
CCCCCCn1c(O)c(C=NC2CCCCC2N)c(=O)[nH]c1=O (configuration not stated)	-4.8%	-5.5%	-0.5	-11.9%	16.4µM*	16.4µM*
Nc1ccc2c3c(cccc13)-c1ccccc1-2	?	?	2.2	.	1.6%	-25.1%
O=S(=O)(Nc1c(O)ccc2ccccc12)c1ccc(F)cc1	-16.6%	?	?	.	?	?
CC(=O)Nc1nnc(CCN(CCc2nnc(NC(C)=O)s2)[N+](=O)[O-])s1	14.6%	21.4%	-3.2	-2.6%	-5.6%	-16.5%
Cc1ccccc1C(=O)N1Cc2ccccc2-n2nncc2C1	5.2%	-2.0%	28.9	.	?	?
NC(=O)c1c(Br)n(C2OC(CO)C(O)C2O)c2ncnc(N)c12 (configuration not stated)	7.31µM*	?	-75.7*	.	2.06µM*	1.84µM*
O=C(Cn1ncc2c3ccccc3n(Cc3ccc(F)cc3)c2c1=O)N1CCC2(CC1)OCCO2	-11.6%	-19.2%	-12.5	20.6µM*	3.26µM*	3.26µM*
c1cncc(CNC2CCCCC2)c1	6.4%	3.1%	31.9	-2.2%	20.1%	23.0%
COc1ccc(OC(=O)N2C/C(=C/c3ccccc3)C(=O)/C(=C\c3ccccc3)C2)cc1	8.2µM*	10.3µM*	-86.7*	.	1.16µM*	1.46µM*
COC(=O)C1=C(c2ccc(F)cc2F)C[C@@H]2CC[C@H]1N2C(=O)NCCCOC(C)C	15.0%	16.2%	20.1	6.3%	-5.1%	-17.8%
Cc1ncoc1C(=O)NCC1=C(c2ccc3ccccc3c2)C[C@@H]2CC[C@H]1N2Cc1ccco1	2.1%	-18.2%	-11.3	.	?	?
CN1C[C@H](C(=O)NC2(C)OC3(O)[C@@H]4CCCN4C(=O)[C@H](Cc4ccccc4)N3C2=O)CC2c3cccc4[nH]cc(c34)C[C@H]21 (some centres not stated)	?	?	-2.4	.	16.4µM*	16.4µM*
CN1CC=C2C(C#N)=C(N)C(C#N)(C#N)C(c3ccncc3)C2C1 (configuration not stated)	11.2%	2.4%	-3.9	21.5%	?	?
O=C1CSC(c2ccccc2Cl)c2cc(Cl)ccc2N1 (configuration not stated)	.	.	.	.	?	38.9µM*
C/C(=N\Nc1ccccc1)c1c(O)n(C)c(=O)n(C)c1=O	?	?	22.0	-1.2%	4.1%	-7.1%
CCOc1ccc(NC(=O)Cn2cc(C(=O)c3ccccc3)c3ccccc32)cc1	.	.	.	.	-29.4%	?
Cc1ccc(C)c(N2CCN(c3nc4ccc(Cl)cc4n4cnnc34)CC2)c1	.	.	.	.	18.4µM*	16.4µM*
C=CCc1cc(OC)c2c(c1OC)OCO2	.	.	.	.	11.6%	26.8%
COc1cccc(NC(=O)N2CCc3nc(Nc4ccc(C(C)C)cc4)ncc3C2)c1	-10.1%	?	-14.3	.	25.9µM*	?
CCOC(=O)c1ccc(NC(=O)CCc2nc(-c3ccc(C)cc3)no2)cc1	?	?	-68.6*	14.6%	?	20.6µM*
CC(=O)Nc1ccc(S(=O)(=O)N2Cc3ccccc3-n3nncc3C2)cc1	-1.3%	-2.0%	15.8	.	14.6µM*	14.6µM*
O=C(O)c1[nH]c(=O)[nH]c(=O)c1F	?	-12.1%	33.1	7.7%	11.6µM*	11.6µM*
Cc1cc(N2CCNCC2)nc2ccccc12	-1.3%	?	-62.6*	?	-8.5%	?
SMILES	HT1080 IDH1KD tx	HT1080NT lethal	IL1B secr inh	ELG1 repair inh	TDP1 cell CPT	DT40 TDP1 no CPT
CCN(CC)C(=O)Cn1cc(/C=C2\C(=O)NC(=O)N(c3ccccc3F)C2=O)c2ccccc21	?	?	-94.4*	?	?	?
CCOC(=O)c1ccc(NC(=O)Nc2ccc3c(c2)OCCO3)cc1	?	?	?	-19.8%	?	?
COc1ccc(-c2cc(C(F)(F)F)n3nc(C(=O)N4CCC5(CC4)OCCO5)cc3n2)cc1OC	-8.0%	-6.4%	-8.1	.	-23.4%	20.6µM*
O[N+]1=CC=CCC1=S.On1ccccc1=S.[Zn]	.	.	.	.	0.0326µM*	0.146µM*
O=c1[nH]c(=S)n(-c2cccc(C(F)(F)F)c2)c(O)c1C=NCCN1CCNCC1	-0.9%	0.3%	13.5	?	-33.0%	17.5%
C/C(=N\Nc1ccccc1)c1c(O)[nH]c(=O)[nH]c1=O	4.11µM*	?	37.8	5.17µM*	3.9%	2.1%
CN1CC(C(=O)c2ccccc2)C(c2ccccc2)C1 (configuration not stated)	19.1%	8.6%	-12.9	25.8%	?	?
CCOP(=O)(OCC)C(NC(=O)c1cccc([N+](=O)[O-])c1)C(Cl)(Cl)Cl (configuration not stated)	6.9%	5.9%	7.5	-4.7%	-1.7%	-1.4%
CC(C)[C@H](CN(N=O)[C@@H](Cc1ccccc1)CN(C)N=O)N(CCc1ccccc1)N=O	-3.7%	?	-5.8	-8.2%	23.1µM*	23.1µM*
COc1cc(OC)c(OC)cc1CN1CCN(C(=O)Cc2ccccc2)CC1	1.5%	3.8%	0.0	-14.5%	-3.0%	8.1%
O=c1[nH]c2ccccc2n1C1CCN(C(c2nnnn2C2CCCCC2)C2CC2)CC1 (configuration not stated)	-20.3%	-27.2%	-20.8	.	?	14.6µM*
CCOc1ccc(OCC)c(NC(=O)CN2CCN(c3ccc(C)cc3C)CC2)c1	7.1%	3.3%	-23.5	?	?	16.4µM*
O=C(c1cc2ccccn2n1)N1CCC2(CC1)OCCO2	13.6%	-2.2%	28.0	7.2%	-7.1%	-10.8%
CC(=O)O[C@H]1[C@H]2O[C@]23[C@@H]2CC[C@]4(O)C[C@@H](O)CC[C@]4(C)C2CC[C@]3(C)[C@H]1c1ccc(=O)oc1 (some centres not stated)	0.0146µM*	0.82µM*	?	?	6.51µM*	3.66µM*
C[C@]12CC[C@H](O)C[C@H]1CC[C@@H]1[C@@H]2CC[C@]2(C)[C@@H](c3ccc(=O)oc3)C[C@H]3O[C@]132	.	.	.	.	?	15µM*
CC1CCC(C(C)C)C(OC(=O)Cn2c(COc3ccccc3)[n+](C)c3ccccc32)C1 (configuration not stated)	11.6µM*	11.6µM*	-105.4*	?	0.581µM*	1.03µM*

Assay outcomes (PubChem BioAssay)
